# According to PubChem BioAssay:
# Active and inactive are the calls of the source.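 Rule for the calls, unless noted: active = differentiation response of at least 50%, scaled between solvent and reference control, from cells with both markers; inactive = the rest.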
# Key:
# [1] = reduced mouse 2C T cell binding to pMHC/ICAM-1 vesicles – MLPCN validation set, flow cytometry, LFA-1/ICAM-1 modulator project, pilot screen (AID 2523;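 active = response below a set limit, under 55% cells CD8-positive and vesicle-bound, and CD8 cells' 90th-percentile brightness under 279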;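 for vesicle binding response: mean PE anti-B7-1 fluorescence of CD8+ cells relative to row control; 100% = QL9-loaded vesicles with DMSO vehicle in the same plate row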); conditions: 2C mouse CD8+ T cells, at 7 µM, stronger effect = lower value; double positive events: measured here: CD8+/vesicle+ event percentage
# [2] = molecular target: Integrin beta-1 (Homo sapiens) + Integrin alpha-4 (Homo sapiens) (UniProt P13612+P05556); assay: alpha4beta1 integrin LIBS antibody binding reduction – U937 cells, HUTS-21 mAb, flow cytometry, validation set, VLA-4 allosteric modulator project, pilot screen (AID 2674;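 active = inhibition above 50%, about 3 SD of the validation set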;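 note: antibody binding induced by the VLA-4 ligand LDV present at three times its Kd; 0% = LDV ligand with antibody and no compound and 100% = antibody without LDV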); conditions: HUTS-21 LIBS mAb binding, at 6.7 µM, stronger effect = higher value, binding induced by LDV ligand
# [3] = calorie-restriction mimetic ROS inhibitors, yeast – validation compound set, pilot screen (AID 2706;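 active = superoxide response below 65% of plate, a cut near 3 SD across the whole screen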;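 note: yeast exposed to compound for one week at 30 degrees C before staining; 100% = mean of all compound wells on the same plate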); conditions: S. cerevisiae aging, superoxide DHE fluorescence; at 10 µM, stronger effect = lower value
# [4] = molecular target: Beta-adrenergic receptor kinase 1 (Homo sapiens) (UniProt P25098); assay: GRK2 binders displacing RNA aptamer, biochemical, validation, human GRK2, bead flow cytometry (AID 488806;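 active = aptamer binding inhibition above 30%, about 3 SD of noise from non-fluorescent compounds; inactive = inhibition at or below 30%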); conditions: bead-bound GRK2, FAM-aptamer displacement, at 10 µM, stronger effect = higher value
# [5] = molecular target: Beta-2 adrenergic receptor (Homo sapiens) (UniProt P07550); assay: agonist-induced loss of surface beta2AR – cell-based, FAP fluorogen, flow cytometry, validation set, pilot screen (AID 504459;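 active = percent response above 42, roughly 3 SD of non-fluorescent test compounds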;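 note: agonist-driven loss of surface beta2AR via internalization measured by FAP dye flow cytometry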); conditions: Am2.2-beta2AR cells, at 10 µM, stronger effect = higher value
# [6] = molecular target: AP-2 complex subunit beta (Homo sapiens) (UniProt P63010); assay: beta-arrestin/AP2 interaction blockers – biochemical, validation set, GST-AP2 beads, flow cytometry, pilot screen (AID 504541;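 active = inhibition above 54%, about 3 SD of non-fluorescent compounds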;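 note: AP2 carries R879A mutation and is captured from E. coli lysate; bead-bound FITC arrestin peptide fluorescence measuring arrestin peptide binding to AP2; 0% = DMSO wells and 100% = excess unlabeled arrestin peptide control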); conditions: FITC arrestin peptide, at 10 µM, stronger effect = higher value, AP2 beta2 appendage fragment, R879A mutant
# [7] = cytosolic pH regulators acting via V-ATPase – S. cerevisiae, pHLuorin, HTS validation (AID 504600; in the data active = response above about 15%;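 note: plate controls were DMSO for no effect and reference compound for full effect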); conditions: V-ATPase proton transport, at 10 µM, stronger effect = higher value
# [8] = tested on: anti-desmoglein-3 scFv antibody binding to human DSG3; assay: blockers of pathogenic pemphigus antibody–desmoglein-3 binding – biochemical, validation compound set, bead-based, flow cytometry, pilot screen (AID 588368;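 active = binding below the plate cutoff, the plate median minus 3 SD, with a reading above zero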;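 note: signal is the median channel fluorescence of bead-bound GFP antibody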); conditions: Protein G beads, DSG3-Fc, scFv-GFP binding, at 10 µM, stronger effect = lower value
# [9] = Nile Red efflux blockade in pump-expressing yeast – validation compound set, multiplex, phenotypic, pilot screen (AID 588506;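 active = efflux inhibition above 0.42, the validation set average plus 4 SD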;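 note: Nile Red retained in cells so higher fluorescence means more efflux inhibition; 0 = negative control wells and 1 = enniatin B 25 µM full block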); conditions: S. cerevisiae pump-expressing triplex, Nile Red efflux flow cytometry; at 10 µM; stronger effect = higher value; the pumps come from Candida albicans
# [10] = molecular target: ATP-binding cassette sub-family B member 6 (Homo sapiens) (UniProt Q9NP58); assay: blockers of ABCB6-driven porphyrin uptake – K562-ABCB6 cells, flow cytometry, validation set, pilot screen (AID 588550;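 active = inhibition above the screen-wide mean plus 3 SD, about 51%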;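 note: 0% = DMSO wells and 100% = benzethonium chloride 70 µM positive control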); conditions: K562-ABCB6 porphyrin accumulation, 1 h, at 10 µM, stronger effect = higher value
# [11] = AML differentiation inducers, ER-HoxA9 marrow cells – cell-based, GFP/MAC1 double positive, flow cytometry, validation set, primary screen (AID 588685); conditions: stronger effect = higher value, normalized: vehicle 0, fulvestrant 100;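 note: compound exposure lasts four days before antibody staining and flow analysis; 0% = DMSO wells and 100% = 5 µM fulvestrant positive control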
# Chain of Beta-2 adrenergic receptor (Homo sapiens) (P07550 whole entry, looked up): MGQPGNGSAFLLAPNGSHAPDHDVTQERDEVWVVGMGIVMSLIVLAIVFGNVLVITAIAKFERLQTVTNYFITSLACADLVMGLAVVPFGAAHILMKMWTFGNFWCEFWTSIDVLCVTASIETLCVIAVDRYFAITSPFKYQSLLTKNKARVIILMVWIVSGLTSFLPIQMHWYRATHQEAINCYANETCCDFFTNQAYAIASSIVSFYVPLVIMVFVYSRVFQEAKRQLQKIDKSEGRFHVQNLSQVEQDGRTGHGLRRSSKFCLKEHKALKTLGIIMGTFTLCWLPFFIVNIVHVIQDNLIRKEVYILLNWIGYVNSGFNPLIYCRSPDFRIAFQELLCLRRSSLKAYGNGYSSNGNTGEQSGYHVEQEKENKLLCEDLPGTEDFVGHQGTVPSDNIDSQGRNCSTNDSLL
# Chain of ATP-binding cassette sub-family B member 6 (Homo sapiens) (Q9NP58 whole entry, looked up): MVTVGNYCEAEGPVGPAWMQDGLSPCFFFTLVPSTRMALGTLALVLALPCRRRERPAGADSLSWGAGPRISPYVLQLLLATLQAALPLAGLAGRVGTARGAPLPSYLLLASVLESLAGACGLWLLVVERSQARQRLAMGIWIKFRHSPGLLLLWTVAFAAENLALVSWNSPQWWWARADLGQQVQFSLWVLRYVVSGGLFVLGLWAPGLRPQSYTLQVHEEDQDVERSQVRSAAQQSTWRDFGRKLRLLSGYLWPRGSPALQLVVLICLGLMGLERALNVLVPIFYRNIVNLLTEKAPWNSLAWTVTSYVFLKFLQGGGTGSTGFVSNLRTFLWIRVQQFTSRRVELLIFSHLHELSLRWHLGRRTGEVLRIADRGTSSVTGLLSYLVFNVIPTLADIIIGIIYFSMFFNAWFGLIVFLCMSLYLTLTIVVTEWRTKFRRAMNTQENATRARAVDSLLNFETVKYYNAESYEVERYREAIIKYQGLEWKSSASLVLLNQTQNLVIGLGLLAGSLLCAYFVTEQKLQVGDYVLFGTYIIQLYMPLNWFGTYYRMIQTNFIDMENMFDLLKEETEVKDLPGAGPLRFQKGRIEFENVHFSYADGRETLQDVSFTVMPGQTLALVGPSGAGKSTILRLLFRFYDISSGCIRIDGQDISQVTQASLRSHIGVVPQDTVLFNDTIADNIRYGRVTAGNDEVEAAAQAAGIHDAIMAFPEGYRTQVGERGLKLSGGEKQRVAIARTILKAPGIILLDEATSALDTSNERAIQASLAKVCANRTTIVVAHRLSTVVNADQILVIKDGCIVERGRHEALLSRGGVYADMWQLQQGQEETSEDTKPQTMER
# Chain of Beta-adrenergic receptor kinase 1 (Homo sapiens) (P25098 whole entry, looked up): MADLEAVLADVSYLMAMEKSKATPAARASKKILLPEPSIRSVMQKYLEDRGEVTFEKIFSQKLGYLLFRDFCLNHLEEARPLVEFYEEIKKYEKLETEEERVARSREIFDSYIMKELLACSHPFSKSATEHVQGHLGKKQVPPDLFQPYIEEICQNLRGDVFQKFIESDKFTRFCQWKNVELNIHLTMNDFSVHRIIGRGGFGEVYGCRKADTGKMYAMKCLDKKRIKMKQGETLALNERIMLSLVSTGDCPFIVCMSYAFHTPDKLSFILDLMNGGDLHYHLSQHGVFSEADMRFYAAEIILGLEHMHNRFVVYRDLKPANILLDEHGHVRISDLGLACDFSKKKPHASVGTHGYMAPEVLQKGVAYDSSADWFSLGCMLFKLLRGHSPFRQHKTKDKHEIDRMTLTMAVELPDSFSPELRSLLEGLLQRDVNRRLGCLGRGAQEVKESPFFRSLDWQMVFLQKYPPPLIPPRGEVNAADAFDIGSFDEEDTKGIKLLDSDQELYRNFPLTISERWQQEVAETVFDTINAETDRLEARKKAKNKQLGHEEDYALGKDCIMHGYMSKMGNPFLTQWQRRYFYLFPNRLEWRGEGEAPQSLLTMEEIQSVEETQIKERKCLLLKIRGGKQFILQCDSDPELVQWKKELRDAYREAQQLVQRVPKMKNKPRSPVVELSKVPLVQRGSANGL
# Chain of AP-2 complex subunit beta (Homo sapiens) (P63010 whole entry, looked up, the tested form may be a part, one chain of several): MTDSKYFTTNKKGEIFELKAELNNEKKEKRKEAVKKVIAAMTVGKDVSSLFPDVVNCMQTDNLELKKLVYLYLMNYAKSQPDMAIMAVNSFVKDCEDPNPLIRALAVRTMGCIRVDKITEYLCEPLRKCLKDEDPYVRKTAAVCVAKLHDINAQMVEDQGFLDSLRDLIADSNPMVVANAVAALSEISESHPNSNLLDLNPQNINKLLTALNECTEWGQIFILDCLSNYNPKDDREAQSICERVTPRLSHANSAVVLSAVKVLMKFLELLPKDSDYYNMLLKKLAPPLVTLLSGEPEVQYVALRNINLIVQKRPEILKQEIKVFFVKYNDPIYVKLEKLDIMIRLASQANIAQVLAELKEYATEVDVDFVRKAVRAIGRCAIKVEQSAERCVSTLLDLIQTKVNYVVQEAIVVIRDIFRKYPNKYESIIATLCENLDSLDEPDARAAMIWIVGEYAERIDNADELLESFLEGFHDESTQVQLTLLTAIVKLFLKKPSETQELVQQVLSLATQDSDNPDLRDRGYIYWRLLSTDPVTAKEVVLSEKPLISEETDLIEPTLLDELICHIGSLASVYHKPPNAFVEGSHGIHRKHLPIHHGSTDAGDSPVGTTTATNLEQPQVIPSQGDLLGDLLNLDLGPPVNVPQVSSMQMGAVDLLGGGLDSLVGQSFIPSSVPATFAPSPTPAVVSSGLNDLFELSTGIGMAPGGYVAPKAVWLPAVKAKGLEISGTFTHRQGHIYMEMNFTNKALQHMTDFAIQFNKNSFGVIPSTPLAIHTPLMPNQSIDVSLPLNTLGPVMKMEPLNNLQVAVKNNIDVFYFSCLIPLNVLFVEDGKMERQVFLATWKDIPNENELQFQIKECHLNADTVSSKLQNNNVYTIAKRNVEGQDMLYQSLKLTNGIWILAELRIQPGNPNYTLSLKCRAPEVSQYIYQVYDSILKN
# Chain of Integrin beta-1 (Homo sapiens) + Integrin alpha-4 (Homo sapiens) (P05556 whole entry, looked up): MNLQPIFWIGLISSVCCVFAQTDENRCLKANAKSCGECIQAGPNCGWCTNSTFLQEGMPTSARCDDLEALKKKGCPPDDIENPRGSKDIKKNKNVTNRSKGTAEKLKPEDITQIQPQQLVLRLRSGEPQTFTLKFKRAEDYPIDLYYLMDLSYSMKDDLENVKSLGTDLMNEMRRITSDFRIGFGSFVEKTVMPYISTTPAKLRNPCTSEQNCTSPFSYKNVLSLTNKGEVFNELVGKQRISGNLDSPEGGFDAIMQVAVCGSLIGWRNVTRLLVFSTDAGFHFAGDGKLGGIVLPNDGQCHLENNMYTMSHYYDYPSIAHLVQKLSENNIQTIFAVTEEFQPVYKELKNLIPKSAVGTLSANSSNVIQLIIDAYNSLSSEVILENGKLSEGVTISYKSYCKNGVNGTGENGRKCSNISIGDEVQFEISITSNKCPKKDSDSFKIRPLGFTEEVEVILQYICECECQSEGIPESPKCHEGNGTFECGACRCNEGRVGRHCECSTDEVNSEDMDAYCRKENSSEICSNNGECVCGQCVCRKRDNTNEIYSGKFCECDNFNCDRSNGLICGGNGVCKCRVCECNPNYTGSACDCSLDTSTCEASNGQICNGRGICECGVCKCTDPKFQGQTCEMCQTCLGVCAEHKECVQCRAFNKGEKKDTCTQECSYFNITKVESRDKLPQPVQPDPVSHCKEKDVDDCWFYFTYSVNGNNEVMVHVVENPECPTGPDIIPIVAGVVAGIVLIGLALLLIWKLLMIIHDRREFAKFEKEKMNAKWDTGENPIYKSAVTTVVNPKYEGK
# Chain of Integrin beta-1 (Homo sapiens) + Integrin alpha-4 (Homo sapiens) (P13612 whole entry, looked up): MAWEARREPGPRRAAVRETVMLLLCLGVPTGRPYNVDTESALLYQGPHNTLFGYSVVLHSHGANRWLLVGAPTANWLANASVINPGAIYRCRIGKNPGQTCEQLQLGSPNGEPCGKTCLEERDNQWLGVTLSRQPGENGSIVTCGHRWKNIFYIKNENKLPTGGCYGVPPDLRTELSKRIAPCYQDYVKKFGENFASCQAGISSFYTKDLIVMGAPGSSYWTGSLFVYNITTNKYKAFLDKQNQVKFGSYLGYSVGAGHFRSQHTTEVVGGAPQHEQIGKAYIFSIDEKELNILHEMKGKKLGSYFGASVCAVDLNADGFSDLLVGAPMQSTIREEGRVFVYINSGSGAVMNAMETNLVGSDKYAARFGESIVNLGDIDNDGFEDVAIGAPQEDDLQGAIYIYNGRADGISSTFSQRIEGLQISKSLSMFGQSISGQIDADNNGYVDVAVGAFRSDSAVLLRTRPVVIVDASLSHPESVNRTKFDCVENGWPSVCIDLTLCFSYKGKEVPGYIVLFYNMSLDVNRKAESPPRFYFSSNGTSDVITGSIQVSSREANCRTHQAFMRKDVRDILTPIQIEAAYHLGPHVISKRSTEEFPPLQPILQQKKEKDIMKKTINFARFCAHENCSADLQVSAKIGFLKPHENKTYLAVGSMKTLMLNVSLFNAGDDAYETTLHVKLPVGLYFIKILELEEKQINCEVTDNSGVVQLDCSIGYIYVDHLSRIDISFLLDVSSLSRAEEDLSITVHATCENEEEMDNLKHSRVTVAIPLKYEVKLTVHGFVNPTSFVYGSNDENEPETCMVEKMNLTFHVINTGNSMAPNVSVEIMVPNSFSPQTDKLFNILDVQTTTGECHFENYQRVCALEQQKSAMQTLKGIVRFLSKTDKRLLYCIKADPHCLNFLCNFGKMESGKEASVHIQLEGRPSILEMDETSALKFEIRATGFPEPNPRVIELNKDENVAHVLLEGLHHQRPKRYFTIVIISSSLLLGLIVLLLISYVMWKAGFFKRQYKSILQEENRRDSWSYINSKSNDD
Structure (SMILES),double positive events [1],vesicle binding response [1],inhibition [2],superoxide response (% of plate) [3],aptamer binding inhibition [4],response [5],inhibition [6],response [7],binding (% of control) [8],efflux inhibition (fraction of control) [9],inhibition [10],differentiation response [11]
COc1ccc(S(=O)(=O)NC(Cc2cnc[nH]2)C(=O)O)cc1 (stereo not drawn),49.4%,8.1% (active),9.13% (inactive),100% (inactive),1% (inactive),-7.36% (inactive),-1% (inactive),1.95% (inactive),99.1% (inactive),-0.35 (inactive),-19% (inactive),-20% (inactive)
COc1ccc(-c2coc3cc(OC(=O)N4CCOCC4)ccc3c2=O)cc1,62.6%,185% (inactive),-9.57% (inactive),105% (inactive),-3% (inactive),–,-9.14% (inactive),4.61% (inactive),109% (inactive),-0.16 (inactive),10% (inactive),19.2% (inactive)
O=C(O)C[C@@H](O)C(=O)O,56.6%,193% (inactive),0.69% (inactive),104% (inactive),2% (inactive),–,-10.9% (inactive),-4.82% (inactive),102% (inactive),-0.2 (inactive),4% (inactive),6.26% (inactive)
O[C@@H](CNC[C@H](O)c1ccccc1)c1ccccc1,62.7%,156% (inactive),-27.7% (inactive),99.8% (inactive),-3% (inactive),43.5% (active),9.85% (inactive),0.68% (inactive),102% (inactive),0.01 (inactive),1% (inactive),21.6% (inactive)
COc1ccc(C(=O)OCc2cc3cccc(C)c3[nH]c2=O)cc1,49.3%,163% (inactive),5.36% (inactive),112% (inactive),0% (inactive),–,8.12% (inactive),-29% (inactive),96.4% (inactive),0.06 (inactive),8% (inactive),-29.3% (inactive)
Nc1ncnc2c1ncn2C1OC(CO)C(O)C1O (stereo not drawn),48.3%,175% (inactive),-6.77% (inactive),102% (inactive),3% (inactive),–,-4.3% (inactive),0.12% (inactive),110% (inactive),-0.01 (inactive),5% (inactive),-18% (inactive)
CCc1ccc(/C=C2\SC(=S)N(CCC(=O)N3CCN(C)CC3)C2=O)cc1,56.3%,275% (inactive),-16.8% (inactive),90.8% (inactive),-1% (inactive),39.6% (inactive),-7.8% (inactive),-6.7% (inactive),101% (inactive),0.3 (inactive),2% (inactive),10.4% (inactive)
NC(=O)N1c2ccccc2C=Cc2ccccc21,56%,120% (inactive),5.61% (inactive),112% (inactive),3% (inactive),13.8% (inactive),1.72% (inactive),-12.4% (inactive),98.5% (inactive),-0.07 (inactive),11% (inactive),-3.11% (inactive)
C#CCN(C)Cc1ccccc1,66.2%,248% (inactive),-2.82% (inactive),102% (inactive),2% (inactive),-26.9% (inactive),-10.1% (inactive),-1.24% (inactive),99.9% (inactive),-0.04 (inactive),2% (inactive),-8.93% (inactive)
CC(C)OC(=O)C(C)(C)Oc1ccc(C(=O)c2ccc(Cl)cc2)cc1,54.1%,223% (inactive),12.8% (inactive),106% (inactive),-1% (inactive),–,-5.48% (inactive),0.98% (inactive),103% (inactive),-0.09 (inactive),7% (inactive),-13.1% (inactive)
COC(=O)c1cc(C(=O)NCCC(C)C)cc([N+](=O)[O-])c1,57.8%,229% (inactive),2.3% (inactive),112% (inactive),4% (inactive),7.63% (inactive),-12% (inactive),2.1% (inactive),94.5% (inactive),-0.13 (inactive),3% (inactive),-15.2% (inactive)
Nc1ccc(N=Nc2ccccc2)c(N)n1,61.7%,133% (inactive),28.7% (inactive),114% (inactive),3% (inactive),-11.9% (inactive),4.28% (inactive),6.54% (inactive),103% (inactive),-0.26 (inactive),4% (inactive),-5.97% (inactive)
CCNCCC(CCC(C)C)c1ccc2c(c1)OCO2 (stereo not drawn),54.2%,233% (inactive),9.09% (inactive),103% (inactive),-1% (inactive),–,-9.39% (inactive),-1.01% (inactive),96.9% (inactive),-0.16 (inactive),-3% (inactive),9.49% (inactive)
CC(C)(C)C(=O)NC(=S)Nc1sc2c(c1C(N)=O)CCC2,60.2%,119% (inactive),-4.52% (inactive),109% (inactive),2% (inactive),7.03% (inactive),2.56% (inactive),-1.19% (inactive),96.6% (inactive),-0.24 (inactive),4% (inactive),-29.6% (inactive)
COc1ccc(C(=O)Nc2ccc(OC)c([N+](=O)[O-])c2)cc1Br,59%,113% (inactive),4.27% (inactive),92.1% (inactive),-1% (inactive),8.89% (inactive),7.87% (inactive),4.22% (inactive),83.4% (inactive),-0.175 (inactive),2% (inactive),-10.4% (inactive)
C[C@@H]1C[C@H]2[C@@H]3C[C@H](F)C4=CC(=O)C=C[C@]4(C)[C@@]3(F)[C@@H](O)C[C@]2(C)[C@@]1(O)C(=O)CO,55%,206% (inactive),2.56% (inactive),92.5% (inactive),2% (inactive),–,-9.58% (inactive),10.1% (inactive),103% (inactive),-0.09 (inactive),9% (inactive),-1.82% (inactive)
CC1(C)CC(CC(=O)Nc2nccs2)(c2ccccc2)CCO1 (stereo not drawn),51.5%,182% (inactive),4.42% (inactive),103% (inactive),-7% (inactive),–,-9.2% (inactive),5.11% (inactive),96.4% (inactive),0.18 (inactive),8% (inactive),1.41% (inactive)
C=C(CC)C(=O)c1ccc(OCC(=O)O)c(Cl)c1Cl,52.1%,105% (inactive),-4.21% (inactive),98.5% (inactive),2% (inactive),14.6% (inactive),-9.01% (inactive),1.56% (inactive),108% (inactive),-0.38 (inactive),-92% (inactive),1.64% (inactive)
CCc1cccc2c1NC1(CCCC1)CC2C (stereo not drawn),58.5%,185% (inactive),-16.8% (inactive),96.3% (inactive),4% (inactive),45.9% (active),-1.05% (inactive),1.08% (inactive),97.6% (inactive),-0.06 (inactive),-41% (inactive),10.4% (inactive)
O=c1oc2c(CN3CCN(CCO)CC3)c(O)ccc2cc1-c1ccccn1,62.7%,150% (inactive),-14.9% (inactive),88.3% (inactive),-1% (inactive),59.8% (active),-9.17% (inactive),5.97% (inactive),109% (inactive),-0.06 (inactive),15% (inactive),10.6% (inactive)
Nc1ccc2[nH]ncc2c1,62.1%,174% (inactive),-8.62% (inactive),110% (inactive),12% (inactive),20.4% (inactive),11.5% (inactive),1.54% (inactive),104% (inactive),0.73 (active),-7% (inactive),87.2% (active)
Cc1ccc(P(=O)(CSC(=N)N)c2ccc(C)cc2)cc1,60.2%,155% (inactive),4.27% (inactive),95% (inactive),8% (inactive),1.61% (inactive),2.42% (inactive),-0.71% (inactive),104% (inactive),0.3 (inactive),35% (inactive),4.2% (inactive)
COc1cc(/C=C(\C#N)C(=O)N2CCc3ccccc32)ccc1O,64.1%,273% (inactive),-88.6% (inactive),98.9% (inactive),-1% (inactive),0.72% (inactive),-7.55% (inactive),1.46% (inactive),105% (inactive),0.19 (inactive),-41% (inactive),2.46% (inactive)
O=C(OCCN1CCCC1)C1(c2ccccc2)CCCC1,65.8%,226% (inactive),-4.52% (inactive),86.5% (inactive),1% (inactive),1.23% (inactive),-5.26% (inactive),1.69% (inactive),97% (inactive),-0.06 (inactive),-8% (inactive),-7.2% (inactive)
O=C(Nc1c(C(=O)O)[nH]c2ccccc12)NC1CCCCC1,60.3%,190% (inactive),-17.3% (inactive),102% (inactive),4% (inactive),-18.9% (inactive),3.04% (inactive),5.33% (inactive),101% (inactive),-0.13 (inactive),-3% (inactive),-4% (inactive)
O=Cc1ccc(N2CCCCC2)cc1,54.6%,201% (inactive),10.9% (inactive),106% (inactive),3% (inactive),–,-10.3% (inactive),1.25% (inactive),101% (inactive),-0.05 (inactive),4% (inactive),-3.43% (inactive)
